In PubChem BioAssay (NCI) one finds growth data, which are given here for twelve compounds.

Molecules are shown by their SMILES. This is part of a sample that, as a whole, favours compounds with a hit. Of some 83,000 tested, about 20% had one in any assay.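 The test compound was applied at a single concentration to cells in 96-well plates for 48 hours, and percent growth was recorded.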 Unmarked numbers belong to inactive results. The source made the active and inactive calls. Rule for the calls: active = growth percent below 10; inactive = the rest.

Assay in all cases: NCI-60 one-dose screen, 48 h (100 = growth as untreated, 0 = no growth, -100 = all killed)
What all share (settings): 10 µM unless noted

Assay [1] relates to NCI-H23 lung.
For assay [2], the system named is NCI-H226 lung.
Assay [3] concerns NCI-H322M lung.
Assay [4] relates to HOP-62 NSCLC.
The test system of assay [5] is NCI-H460 lung.
Assay [6] deals with HOP-92 NSCLC.
The test system of assay [7] is NCI-H522 lung.
In assay [8] the test system is A549/ATCC NSCLC.
Assay [9] has as its system 786-0 renal.
Assay [10] has as its system COLO 205 colon.

As for `CC[C@]12C=CCN3CC[C@@]4(c5ccc(OC)cc5N(C)[C@H]4[C@@](O)(C(=O)OC)[C@@H]1OC(=O)CCN1CCc4ccccc4C1)[C@@H]32`, the growth is 81.9% in [1]; 98.9% in assay [2]; 96.1% in assay [3]; 87.5% in assay [4]; 96.8% in [5]; 40.1% in assay [6]. For the same compound, the growth in assay [7] is 101%; in assay [8], 87.8%; in assay [9], 92.7%; in assay [10] it was 74.3%.
Take `N#Cc1nc(-c2ccccc2)oc1N1CCC(C2(C(F)(F)F)N=N2)CC1`: the growth was 91.6% in assay [1]; 97% in assay [2]; 107% in [3]; 113% in [4]; 102% in assay [5]; 90.1% in [6]. Further, the growth in assay [7] was 96.8%; in assay [8], 99.8%; in [9] it was 101%; in [10], 103%.
Consider `CC(Nc1ncnc2ccc(-c3cnc4cnccn34)cc12)c1ccccc1` (stereo not given), for which the growth in assay [1] is 54.8%; in assay [2], 46.9%; in [3], 26.4%; in [4] it was 68.8%; in assay [5] it was 61%; in assay [6] it was 27.1%. In addition, the growth is 27.3% in assay [7], 37.6% in [8], 47.9% in [9] and 81% in [10].
Turning to `Fc1cccc(Cl)c1/C=N/Nc1nc(N/N=C/c2c(F)cccc2Cl)nc(N2CCCCC2)n1`, the growth in assay [1] is 44.8%; in assay [2], 53.9%; in assay [3], 35.8%; in [4], 25.9%; in assay [5], 19.9%; in [6] it was -1.32% (active). In addition, the growth in [7] is 10.4%; in assay [8] it was 21.6%; in assay [9], 28.3%; in assay [10], -16.7% (active).
`CN1CCN(Cc2ccc(/C=N/Nc3ccnc4cc(Cl)ccc34)cc2)CC1`: the growth in assay [1] is 89.2%; in assay [2], 88.4%; in [3], 87.5%; in assay [4], 80.5%; in assay [5], 83.1%; in assay [6], 64.3%. The growth in assay [7] was 101%; in assay [8], 83.7%; in [9], 77.7%; in assay [10], 93.2%.
Turning to `Clc1cccc(/C=N/Nc2nc(N/N=C/c3cccc(Cl)c3)nc(N3CCCCC3)n2)c1`, the growth was 97.8% in assay [1]; 82% in assay [2]; 101% in assay [3]; 104% in [4]; 96.5% in assay [5]; 108% in assay [6]. The growth in assay [7] is 88.3%; in assay [8] it was 86.3%; in assay [9] it was 95.2%; in [10] it was 102%.
With `CS(=O)(=O)c1nccc(-c2c(-c3cccc(OCc4ccc(Cl)c(C(F)(F)F)c4)c3)nc3sccn23)n1`, the growth in [1] is 39.4%; in assay [2] it was 23.6%; in [3], 86.1%; in assay [4], 32%; in assay [5], 55.6%; in assay [6], 73.9%. For the same compound, the growth in assay [7] is 80.1%; in assay [8] it was 106%; in assay [9] it was 106%; in assay [10], 105%.
As to `CCN(CC)c1ccc(/C=N/NC(=O)c2ccc(S(N)(=O)=O)cc2)c(O)c1`, the growth was 20.7% in assay [1]; 43.1% in [2]; 22.1% in assay [3]; 11.6% in [4]; 4.16% (active) in assay [5]; 53.1% in assay [6]. The growth in [7] was 15.1%; in [8], 16%; in assay [9], 4.11% (active); in [10], 14.3%.
Regarding `CCCN1C=C/C(=C\C(=O)n2ccc3ccccc32)c2ccccc21`, the growth is 72.9% in assay [1]; 75.1% in assay [2]; 80.2% in [3]; 94.6% in assay [4]; 94.5% in [5]; 47.9% in assay [6]. In addition, the growth in [7] was 78.4%; in [8] it was 84.9%; in assay [9] it was 103%; in assay [10], 96.4%.
`Cc1ccc(Nc2nc(SC(C)C)nc(-c3ccccc3)c2C#N)cc1`: the growth was 86.1% in assay [1]; 76.1% in assay [2]; 70.7% in [3]; 72.2% in assay [4]; 95.2% in assay [5]; 80.7% in [6]. Further, the growth is 83.7% in assay [7], 96.2% in assay [8], 92.2% in [9] and 112% in assay [10].
Regarding `Cc1cc(=O)oc2cc(OCCCOc3ccc(/C=C/C(=O)Nc4ccc(Br)cc4)cc3)ccc12`, the growth in [1] is 67.8%; in [2], 77.4%; in [3], 94.9%; in assay [4], 85.2%; in assay [5], 9.24% (active); in [6], 53.5%. Further, the growth in assay [7] was 80%; in [8], 92.2%; in [9], 61.7%; in assay [10], 97.7%.
As to `NC1C2CCC1CN(c1cnc(C(=O)Nc3cc(F)cc4cccnc34)cn1)C2` (stereo not given), the growth in assay [1] is 75.1%; in [2] it was 75.7%; in [3], 84.3%; in [4] it was 81.2%; in [5] it was 68.1%; in assay [6], 47.9%. The growth in [7] was 72.3%; in assay [8] it was 68.6%; in [9], 67%; in assay [10] it was -0.393% (active).
